High-throughput results as filed in PubChem BioAssay.
Rows were chosen to be rich in hits. Some 10% of all compounds tested hit in one or more screens of this group.
JMJD2A Tudor – JMJD2A Tudor domain (human) inhibition. AlphaScreen JMJD2A-Tudor / H3K4me3 peptide binding. Potency, µM (doses to about 114 µM), for the others: at the highest dose activity change, negative = inhibition, hits mostly inhibitors. hit rate 4.4% among 390,000. AID 504339; further: on the % scale 0 is the no-effect control and ±100 the full control effect; nearly all actives have a fitted effect of over 50% in size
GLS inh – blocks human kidney-isoform glutaminase activity; hit rate 0.21% among 410,000; GLS enzymatic activity, qHTS titration; O94925; Potency, µM (series often up to 45.5 µM), for inactives: at the top dose activity change, negative = inhibition, actives largely listed as inhibitors; further: on the % scale 0 is the no-effect control and ±100 the full control effect
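Enzyme dispensed in phosphate buffer (45 mM, pH 8.2, 0.02% Tween-20), compounds pinned in, then 1 mM L-glutamine solution and the glutamate oxidase–HRP–Amplex Red mix added; fluorescence read immediately and again after 30 min at room temperature.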
L3MBTL1 block – blocks human L3MBTL1; Q9Y468; AlphaScreen L3MBTL1–H3K9me1 peptide binding; Potency, µM (top dose mostly 57.1 µM), for inactives: at the top dose activity, negative = inhibition, most hits filed as inhibitors; hit rate 0.66% among 230,000; AID 485360; further: on the % scale 0 is the no-effect control and ±100 the full control effect; nearly all actives have a fitted effect of over 60% in size
Target sequence (Q9Y468 whole entry, looked up): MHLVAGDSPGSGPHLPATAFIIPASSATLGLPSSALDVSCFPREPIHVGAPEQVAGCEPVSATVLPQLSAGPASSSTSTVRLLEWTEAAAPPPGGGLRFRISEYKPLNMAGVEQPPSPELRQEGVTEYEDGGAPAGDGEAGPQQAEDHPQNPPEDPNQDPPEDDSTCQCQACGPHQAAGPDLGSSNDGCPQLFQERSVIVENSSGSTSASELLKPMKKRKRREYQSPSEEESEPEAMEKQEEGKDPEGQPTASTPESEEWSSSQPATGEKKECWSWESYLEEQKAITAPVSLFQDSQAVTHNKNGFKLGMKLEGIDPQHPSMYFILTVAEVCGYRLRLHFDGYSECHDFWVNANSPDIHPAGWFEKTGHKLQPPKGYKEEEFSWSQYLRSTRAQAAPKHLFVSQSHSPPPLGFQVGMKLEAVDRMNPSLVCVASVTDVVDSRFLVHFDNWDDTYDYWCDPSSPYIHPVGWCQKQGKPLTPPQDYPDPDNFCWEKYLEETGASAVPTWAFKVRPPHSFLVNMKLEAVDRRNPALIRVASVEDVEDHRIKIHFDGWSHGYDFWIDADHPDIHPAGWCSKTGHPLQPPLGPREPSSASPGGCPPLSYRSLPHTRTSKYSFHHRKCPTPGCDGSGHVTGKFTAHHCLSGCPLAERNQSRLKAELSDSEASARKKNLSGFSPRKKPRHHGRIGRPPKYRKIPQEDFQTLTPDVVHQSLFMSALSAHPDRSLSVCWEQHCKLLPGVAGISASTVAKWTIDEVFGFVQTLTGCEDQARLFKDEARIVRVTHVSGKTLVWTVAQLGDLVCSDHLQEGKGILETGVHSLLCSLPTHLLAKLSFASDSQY
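Displacement of a biotinylated histone H3(1-15) peptide monomethylated at Lys9 (75 nM) from L3MBTL1 (50 nM) was measured by AlphaScreen after a 30 min room-temperature compound incubation; cefsulodin titration served as intraplate control.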
G9a block – G9a (human) methyltransferase inhibition | G9a H3K9 monomethylation, AlphaScreen, 2 h | Potency, µM (top dose mostly 102 µM), inactives show at the top dose activity, negative = inhibition, actives largely listed as inhibitors | Q96KQ7 | AID 504332 | hit rate 8.8% among 350,000; further: on the % scale 0 is the no-effect control and ±100 the full control effect; nearly all actives have a fitted effect of over 75% in size
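Compounds were preincubated with 20 nM G9a for 15 min, after which biotinylated H3K9 peptide (500 nM) and SAM (20 uM) started a 2 h room-temperature reaction. Monomethylated product was quantified by antibody-based AlphaScreen chemiluminescence.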
HP1b chromo inh – blocks HP1-beta chromodomain binding to methylated histone tails; AlphaScreen HP1-beta / biotin-H3K9me3 peptide binding; Potency, µM (series often up to 114 µM), without a hit: top-dose activity change, negative = inhibition, hits mostly inhibitors; hit rate 0.56% among 390,000; further: nearly all actives have a fitted effect of over 70% in size
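HP1-beta protein (50 nM final) preincubated 30 min at room temperature with biotinylated H3(1-18)K9me3 peptide (50 nM) in PBS pH 7.4, 0.01% Tween-20, then compound added for 30 min. AlphaScreen streptavidin donor/nickel chelate acceptor beads (10 ug/mL final), 30 min dark, luminescence read.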
BAZ2B block – inhibitors of human BAZ2B bromodomain. AlphaScreen BAZ2B-H3K14Ac peptide displacement. Potency, µM (series often up to 114 µM), for the others: top-dose activity change, negative = inhibition, actives largely listed as inhibitors. hit rate 4.4% among 360,000; further: on the % scale 0 is the no-effect control and ±100 the full control effect; nearly all actives have a fitted effect of over 60% in size
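Compounds, titrated to a top concentration of 110 uM, were incubated 30 min at room temperature with preformed BAZ2B/acetyl-K14 H3 peptide complex (50 nM each). Proximity signal was measured by AlphaScreen after 20 min with beads.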
Starred values were filed as active, the others as inactive; u = inconclusive; x = not tested or not shown; ! = not confirmed by another sample; [ ] = another dose, or the depositor's remark. The call rests on the fitted dose curve; in most records, active means well fitted curve in the direction sought with a large enough effect; inconclusive means small, poorly fitted or top-dose-only effect, or another doubt; inactive means no such curve, though single readings can be large; an effect the other way counts as inactive or inconclusive. Potency means the concentration at half of the fitted maximal effect.

SMILES	JMJD2A Tudor	GLS inh	L3MBTL1 block	G9a block	HP1b chromo inh	BAZ2B block
CC1=C(C(=O)Nc2ccccc2)C(c2cccnc2)n2nc(SCc3ccccc3F)nc2N1 (stereo not given)	-9%	-3%	x	-21%[59 µM]	10%	-1%
Clc1cccc(CSc2ccc(-c3ccco3)nn2)c1	72%	-19%	x	16µM*	9%	9%
O=C(C1Cc2ccccc2CN1C(=O)c1ccccc1)N1CCN(c2ccccc2)CC1 (stereo not given)	u	-11%	u	x	-29%	71µM*
O=S(=O)(Nc1nc2ccccc2nc1Cl)c1ccccc1	0%	2%	5%	40µM*	25%	3%
CC1=C(C(=O)Nc2cc(Cl)ccc2C)C2(CCCCC2)OC1=O	-7%	-7%	x	11%[59 µM]	36%	-2%
COc1ccc(N2C(=O)CC(Sc3n[nH]c(-c4ccccc4)n3)C2=O)cc1 (stereo not given)	5µM*	u	51%	x	u	-12%
CN(C)S(=O)(=O)c1ccc(-c2csc(N/N=C/c3ccco3)n2)cc1	-14%	u	-20%	28µM*	17%	-23%
OCc1ccc2c(c1)c(-c1ccc3c(c1)OCCO3)c(-c1ccccc1)n2-c1ccccc1	45µM*	0%	-28%	-3%[0.501 µM]	-17%	u
Cc1cc2c(cc(C(=O)NCc3cccnc3)n2Cc2ccc(Cl)cc2)o1	50µM*	-6%	-10%	u	-22%	u
CCN(CC)c1ccc(NC(=O)c2cccc(C)c2OC)c(C)c1	40µM*	26%	u	3.5µM*	u	35µM*
CCN(CC)c1ccc(NC(=O)OC)cc1	u	u	x	3.5µM*	-29%	u
FC(F)(F)c1cccc(N2CCCCC2)c1	x	-8%	x	x	x	x
O=C1NC(=Nc2ccccc2)/C(=C/c2ccco2)S1	-29%	5%	-18%	11µM*	22%	50µM*
Cc1nn(C)c2c1c(C(F)(F)F)cc(=O)n2Cc1ccc(Br)cc1F	43%	-2%	x	71%[59 µM]	50%	82%
CCOc1ccc(-c2nn(CC(=O)NC3CCCCC3)c3c2cnc2ccc(C)cc23)cc1	-17%	-10%	x	4%[59 µM]	73%	-2%
Cc1ccc([N+](=O)[O-])cc1N=C(c1cccc([N+](=O)[O-])c1)N1CCOCC1	-17%[11.4 µM]	-16%	-3%	4%[0.0925 µM]	-11%	-9%
Clc1ccc(/C=N/N2CCN(Cc3ccccc3)CC2)cc1	56µM*	-2%	-21%	50µM*	u	45µM*
COCCn1c(=S)[nH]c2cc(C(=O)N3CCN(Cc4ccccc4)CC3)ccc2c1=O	-21%	x	x	x	50%	x
COCCCN=C(c1ccco1)n1c(=S)nc(-c2ccco2)n(CCCOC)c1=S	56µM*	11%	u	7.9µM*	22µM*	u
Cn1ccc2cc(S(=O)(=O)N3CCCN(C(=O)Nc4ccccc4Br)CC3)ccc21	-25%	-9%	x	-3%[59 µM]	6%[57 µM]	-14%
CCCCCCC(=O)N(O)C1CC(=O)N(c2ccc(C)cc2)C1=O (stereo not given)	14µM*	x	x	1.3µM*	u	3%
CCCCn1cc(S(=O)(=O)c2ccc(C)c(C)c2)c(=O)c2cc(F)c(N(CC)CC)cc21	-13%	2%	x	5%[59 µM]	10%	3%
C=C(C)[C@H]1CC=C(CO)CC1	x	x	x	26%[59 µM]	x	x
c1nc(SSc2ncnc3nc[nH]c23)c2[nH]cnc2n1	0.79µM*	-25%	x	x	u	x
CC(C)Cc1nnc(NS(=O)(=O)c2ccccc2)s1	x	9%	x	x	x	x
SMILES	JMJD2A Tudor	GLS inh	L3MBTL1 block	G9a block	HP1b chromo inh	BAZ2B block
FC1(F)C(F)(F)C(F)(F)C2(F)C(F)(F)C(F)(F)C(F)(F)C(F)(F)C2(F)C1(F)F (stereo not given)	x	5%	x	3%[12.7 µM]	x	x
Cc1ccc(N2CCN(C(=O)c3cc(-c4ccc(F)cc4)[nH]c3C)CC2C)cc1 (stereo not given)	u	-5%	x	u	u	45µM*
CC1(C)CC(=O)C2=C(C1)OC1=C(C(=O)CC(C)(C)C1)C2c1ccc(O)cc1O	-25%	40%	-7%	2.8µM*	2%	u
C#CCOCCOCCOCCNc1nc(N2CCN(C(=O)[C@H](CCCCN)n3cc(CN)nn3)CC2)nc(N2CCN(C(=O)[C@H](CCC(=O)O)n3cc([C@@H](N)CCSC)nn3)CC2)n1	89µM*	-7%	0%	x	6%	x
Cc1ccccc1Cc1n[nH]c(=S)n1N	2.8µM*	2%	5%	2.5µM*	u	-31%
CC(C)OCCCn1c(=O)c2ccccc2n2c(-c3ccc(F)cc3)nnc12	u	3%	x	28µM*	-1%	u
CC(=O)Nc1ccc(N2C(=O)CC(N3CC(C)OC(C)C3)C2=O)cc1 (stereo not given)	-13%	4%	0%	22µM*	53%	8%
OCC1CCCN(C(=S)Nc2ccc(Nc3ccccc3)cc2)C1 (stereo not given)	u	u	-25%	18µM*	u	u
CC1Cc2cc(/C(O)=C3/C(=O)C(=O)N(CCCn4ccnc4)C3c3cccnc3)ccc2O1 (stereo not given)	14µM*	2%	7%	50µM*	8%	u
COc1ccc(C2C(C(C)=O)=C(O)C(=O)N2c2nccs2)cc1OC (stereo not given)	u	9%	-4%	u	13%	-10%
O=C(O)c1ccc(Nc2nc3ccccc3c3nncn23)cc1	5%	-3%	x	8%[59 µM]	31%	-1%
COC(=O)c1sc(N2C(=O)C(=O)/C(=C(/O)c3ccc(C)cc3)C2c2ccco2)nc1C (stereo not given)	63µM*	-22%	x	u	-15%	-31%
O=C(Oc1ccc(Cl)c2cccnc12)c1cccnc1	-26%	0%	u	1%	45%	56µM*
CC(=O)c1cc2c(cc1NC(=O)CCC1CCCC1)OCO2	x	x	115%	147%[59 µM]	x	126%
C[C@]12CC[C@@H]3c4ccc(O)cc4CC[C@H]3[C@@H]1CC[C@@H]2O	-24%	2%	-1%	20µM*!	24%	-36%
O=C(CN1C(=O)COc2ccccc21)NCCCN1CCOCC1	-5%	2%	x	7%[59 µM]	-5%	4%
C=CCn1c(CNC(=O)c2ccco2)nnc1SCC(=O)c1ccc(F)cc1	-8%	4%	x	u	17%	1%
Cc1ccc([C@H]2Nc3ccc(S(=O)(=O)Nc4cccc(Cl)c4C)cc3[C@H]3C=CC[C@H]32)cc1	u	5%	x	14µM*	1%	u
O=C(CCSCc1cnn(-c2ccccc2)c1-n1cccc1)NCc1ccccc1Cl	-21%	-15%	x	u	19%	-22%
CC(C)c1ccc(O)c(NC(=S)NC(=O)c2ccc3c(c2)OCO3)c1	u	8%	x	13µM*	-11%	u
CCOC(=O)c1c(C)oc2ncnc(N3CCN(c4cccc(Cl)c4)CC3)c12	-9%	2%	x	-18%[59 µM]	37%	-33%
CCOc1ccc(-c2nc(C#N)c(N3CCN(C)CC3)o2)cc1	-25%	1%	x	-27%[12.7 µM]	-12%	-31%
